This is a sample that favours compounds with a hit; in the whole collection about 2.9% have one here.
Peg3 prom inh – Peg3 promoter-driven luciferase inhibitors, primary screen, cell-based, HeLa, luciferase luminescence. HeLa PEG-Prom luciferase reporter, overnight. inhibition, % at 20 µM. 360,000 compounds, 1.7% hits. AID 588405, 2011;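 active means inhibition of at least 50% at 20 µM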
MITF TRPM1 inh – inhibitors of MITF-dependent TRPM1 promoter reporter, primary screen, cell-based, SK-MEL-5, single point, luciferase. SK-MEL-5 TRPM1 promoter luciferase, 24 h. inhibition, % at 12.5 µM. 330,000 compounds, 0.83% hits. AID 488899, 2010;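 active means mean inhibition across replicates of 60% or more, whatever share of single replicates reaches that level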
CF NFkB block – inhibitors of PAF-induced NF-kB signaling, primary screen, cell-based, GFP fluorescence, uHTS | inhibition, % at 5 µM | KKLEB NF-kB-GFP reporter, GFP fluorescence overnight | AID 588850, 2011 | 360,000 compounds, 0.86% hits;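 active means at least 50% inhibition at 5 µM, scaled per plate between neutral and stimulator controls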;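 further: PAF is a Pseudomonas aeruginosa culture filtrate used as stimulus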
LMP1 NFkB inh – EBV LMP1-driven NF-kappaB luciferase reporter inhibitors, primary screen, cell-based, luminescence, single point. LMP1-induced NF-kappaB luciferase reporter cells. inhibition, % at 12.5 µM. 350,000 compounds, 0.69% hits; in the data active means inhibition above about 41%
KKLEB tox – cytotoxicity in KKLEB CF airway cells, primary screen, cytotoxicity control for CF NF-kB inhibitor project, cell-based, uHTS, fluorescence assay plates; KKLEB CF airway cells viability, ATPlite luminescence, overnight; active compounds read low; cells stimulated with P. aeruginosa culture filtrate; activity change (cytotoxicity), % at 5 µM; 360,000 compounds, 0.36% hits;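 active means corrected activity change at or below -50% at 5 µM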
Shn3 3UTR inh – reduction of Shn3 3'UTR firefly luciferase signal, primary screen, Schnurri-3 inhibitor project, cell-based, Clone20 osteoblasts, set 2; Clone20 osteoblast Shn3 3'UTR firefly luciferase, 24 h; inhibition, % at 12.5 µM; 360,000 compounds, 0.52% hits; AID 588674, 2011;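 active means mean inhibition of at least 75% with every replicate also reaching 75%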
Numbers stand for hits; - = inactive; . = no result shown.

SMILES	Peg3 prom inh	MITF TRPM1 inh	CF NFkB block	LMP1 NFkB inh	KKLEB tox	Shn3 3UTR inh
O=C(CN1C(=O)c2ccccc2S1(=O)=O)Nc1ncc(Cl)cc1Cl	58.2	-	-	41.2	-	-
CC(C)N1C(=O)/C(=C\c2nc3ccccc3c(=O)[nH]2)c2ccccc21	61	-	-	-	-	-
COc1cc2c3nnc(-c4ccc(F)cc4)c-3cn(Cc3cccc(F)c3)c2cc1OC	95.8	75.3	-	-	-	-
COC(=O)/C=C/c1ccc2c(c1)S(=O)(=O)N(Cc1ccc(OC)cc1)[C@H]2CC(=O)OC	-	-	-	-	-	-
CCCN(CCC)C1=CC(=[N+]2CCCC2)CC(C)(C)C1	-	73	-	-	-	-
CC(C)NC(=O)C1(C)CCCN1C(=O)c1ccccc1Br (stereo not drawn)	-	.	-	.	-	-
CC(=O)c1c(C(C)=O)c(C)n(-c2cccc([N+](=O)[O-])c2)c1C	-	-	-	-	-	-
Cc1ccc(-c2nc(SC(C)C(=O)NC3CC3)n[nH]2)cc1 (stereo not drawn)	-	.	-	-	-	-
O=C(O)c1cccc(NC2=C(N3CCOCC3)C(=O)c3ccccc3C2=O)c1	-	-	-	-	-	.
CC(CCc1ccco1)N(C)S(=O)(=O)c1csc(C(N)=O)c1 (stereo not drawn)	-	-	-	52	-	-
Cc1cccc2sc(NC(=O)c3cccc(S(=O)(=O)N4CCc5ccccc54)c3)nc12	-	-	-	-	-	-
COc1ccc(CCNc2cc(N3CCN(C(=O)c4ccccc4F)CC3)ccc2[N+](=O)[O-])cc1OC	-	83.3	-	-	-	88.4
C[C@@H]1Cn2cnc(C(=O)N[C@@H](C)c3ccccc3)c2C(=O)N1	-	.	-	-	-	-
CCCS(=O)(=O)NC(=O)C1(C)CCCN(C(=O)CSc2ccccc2)C1 (stereo not drawn)	-	.	-	.	-	-
c1csc(C2=Nn3c(nnc3-c3ccncc3)SC2)c1	-	-	66	-	-	-
Cc1ccc(-c2nnc(NCc3nc4ccccc4[nH]3)c3ccccc23)cc1S(=O)(=O)N1CCOCC1	65	-	-	-	-	-
COc1ccc(C2=CC(=O)C=CC2=O)cc1	.	.	.	.	.	-
CN(CC(=O)NCC1CCCO1)S(=O)(=O)c1ccc2ccccc2c1 (stereo not drawn)	-	.	-	-	-	-
CCN(CC)C(=O)C1=C(C)N(Cc2ccccc2)C(=O)C(CC(=O)NC2CCCC2)C1 (stereo not drawn)	-	.	-	-	-	-
CCCCc1ccc(NC(=O)N2CCN(c3cc(C)nc4ccccc34)CC2)c(C)c1	60.2	-	-	-	-	-
Cc1ccc(S(=O)(=O)N2C[C@]3(O)C[C@@H]4C(=O)N(c5ccccc5)C(=O)[C@@H]4C[C@]3(OC(=O)NCC3CCCCC3)C2)cc1	-	.	-	-	-	-
CC(OC(=O)c1ccc2c(c1)OCO2)C(=O)NC1CCCCC1 (stereo not drawn)	-	.	-	-	-	-
Cc1nc2ncccn2c1-c1csc(Nc2ccccc2)n1	-	-	-	40	-	-
CN(C)c1ncnc2c1ncn2[C@H]1CN(Cc2ccc(-c3ccccc3)cc2)C[C@@H](CO)O1	-	.	-	.	-	-
O=C(COc1ccccc1[N+](=O)[O-])Nc1ccc(N2CCN(C(=O)c3cccs3)CC2)cc1	104	-	-	-	-	-
SMILES	Peg3 prom inh	MITF TRPM1 inh	CF NFkB block	LMP1 NFkB inh	KKLEB tox	Shn3 3UTR inh
COc1ccc(/C=C/C(=O)NC(=S)NNC(=O)c2cnccn2)cc1	52.3	-	-	-	-	93.7
COc1ccc(CNc2nc3c(c(=O)n(Cc4ccc(F)cc4)c(=O)n3C)n2C)cc1	50.3	-	-	-	-	-
O=C(CSc1nccc(=O)[nH]1)Nc1cc(C(F)(F)F)ccc1N1CCOCC1	-	-	-	-	-	-
COc1ccc(CNC(=O)C[C@@H]2C[C@H]3c4cc(NC(=O)NC5CCCC5)ccc4O[C@H]3[C@H](CO)O2)cc1	-	.	-	-	-	-
CCC(CO)[n+]1c(C)cc(/C=C2\Sc3ccccc3N2Cc2ccccc2)cc1C (stereo not drawn)	62	82	-	-	-	-
O=C(N/N=C/c1ccc([N+](=O)[O-])o1)c1sc2ccccc2c1Cl	-	78	-	-	-	-
O=[N+]([O-])c1cccc(C=NNc2ccc3ccccc3n2)c1O	-	79.0	-	-	-	-

High-throughput results (PubChem)
